Screening data (PubChem)
Shown are actives, neighbours in structure and some others; about 7.9% of the full set was active somewhere.
MITF inhib = blocks MITF activity; TRPM1 promoter luciferase, luminescence, 24 h; inhibition, % (concentration not given with the values); 37,000 compounds, 0.28% hits; in the data active means inhibition above about 85%; inconclusive means no clear call, values can overlap the other calls; inactive means below about 68%;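 further: human melanocyte line stably carrying TRPM1 promoter luciferase reporter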
PD-1 reversal = reversal of PD-1 mediated T-cell inhibition | AID 2316 | activation, % (concentration not given with the values) | primary human CD4 T cells, PD-L1 beads, CellTiter-Glo 96 h | 29,000 tested, under 10 active; call rule not given here
Shh pathway inh = Sonic Hedgehog pathway inhibition | Shh-LIGHT2 Gli-luciferase reporter, 30 h | inhibition, % (no concentration beside the values) | 22,000 compounds, 2.1% hits | AID 2313;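 active means mean inhibition across valid replicates above about 65%, limit read from the data; inconclusive means mean under the limit, yet half or more replicates past it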;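 further: pathway switched on by Shh-conditioned medium diluted 1 in 25 in low serum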
NOMO-1 viab = STK33 inhibitor candidate reducing NOMO-1 cell viability; NOMO-1 AML viability, CellTiter-Glo luminescence, 72 h; inhibition, % (concentration not given with the values); 37,000 compounds, 7.5% hits; AID 2330; in the data active means inhibition above about 80%; inconclusive means no clear call, values can overlap the other calls
Each line names hits and unclear results; the compound was inactive in the other large screens.

Cn1c(=O)c(C(=O)NCCCO)c(O)c2ccccc21	none (no result: PD-1 reversal, Shh pathway inh)
C[C@@H]1CCCCO[C@@H](CN(C)CC2CCCCC2)[C@@H](C)CN([C@H](C)CO)C(=O)c2cc(NC(=O)Nc3ccc(F)cc3)ccc2O1	NOMO-1 viab 115.3 (no result: Shh pathway inh)
Oc1ccc(CNc2cccc(C(F)(F)F)c2)c2cccnc12	Shh pathway inh inconclusive, NOMO-1 viab 104
COc1ccc(OC)c(NC(=O)CSc2nc(C)cc(C)n2)c1	none (no result: Shh pathway inh)
CC(=O)Nc1ccccc1NC(=O)COc1ccc(Cl)c(C)c1	none (no result: PD-1 reversal, Shh pathway inh)
C[C@H]1CN([C@@H](C)CO)C(=O)Cc2cc(NC(=O)Nc3cccc4ccccc34)ccc2O[C@@H]1CN(C)Cc1ccc(Oc2ccccc2)cc1	NOMO-1 viab 116
O=C(CSc1nc(O)cc(=O)n1-c1ccccc1)N1CCc2ccccc21	none (no result: Shh pathway inh)
Cc1cc(C)nc(S/C=C/C(=O)c2ccc(Cl)cc2)n1	NOMO-1 viab 121.2
Cc1ccc(S(=O)(=O)Nc2ccc3c(c2)C(=O)N([C@H](C)CO)C[C@@H](C)[C@H](CN(C)Cc2ccc(Cl)c(Cl)c2)O3)cc1	NOMO-1 viab 103.9 (no result: Shh pathway inh)
CC1CC(=O)C2=C(C1)C(Cl)C(O)C1(O)C2C(=O)c2cccc(O)c2C1O (stereo unspecified)	NOMO-1 viab 101
CNS(=O)(=O)c1cc(-c2nnc(Nc3ccc(NC(C)=O)cc3)c3ccccc23)ccc1C	none (no result: Shh pathway inh)
COc1ccc(CN2C(=O)C(O)(CC(=O)c3ccc(C)s3)c3ccccc32)cc1OC (stereo unspecified)	NOMO-1 viab 114 (no result: PD-1 reversal, Shh pathway inh)
CC12CC34CC(O)C5C(CO)(CO)CC(=O)CC5(C)C3CC1C2C4 (stereo unspecified)	none (no result: MITF inhib, PD-1 reversal, NOMO-1 viab)
C[C@@H]1CN([C@@H](C)CO)C(=O)c2cccc(NC(=O)CCCCCC(=O)Nc3ccccc3N)c2O[C@@H]1CN(C)S(=O)(=O)c1ccc(F)cc1	NOMO-1 viab 92 (no result: Shh pathway inh)
C[C@H](CO)N1C[C@H](C)[C@H](CN(C)S(=O)(=O)c2ccc(Cl)cc2)Oc2ccc(NC(=O)CCC(F)(F)F)cc2CC1=O	NOMO-1 viab 121.4 (no result: PD-1 reversal)
CCn1c(SCC(=O)Nc2ccc(Cl)cc2Cl)nnc1-c1cccc(Cl)c1	none (no result: Shh pathway inh)
Cc1cc(N(CC(=O)NC2CC3CCC2C3)S(C)(=O)=O)ccc1Br (stereo unspecified)	none (no result: Shh pathway inh)
CCN(CC)C(=S)SSC(=S)N(CC)CC	NOMO-1 viab 140.8
C=C(C)C(=O)O[C@H]1CC(=C)C2C[C@H](O)[C@](O)(CO)C2[C@H]2OC(=O)C(=C)[C@H]12 (stereo partly specified)	NOMO-1 viab 119
C[C@H](CO)N1C[C@H](C)[C@H](CN(C)S(=O)(=O)c2ccc(Cl)cc2)Oc2ccc(NC(=O)Nc3ccc(F)cc3)cc2CC1=O	NOMO-1 viab 125
CNC(=O)CN(c1cccc(Cl)c1Cl)S(=O)(=O)c1ccccc1	none (no result: Shh pathway inh)
CS(=O)(=O)N(CC(=O)Nc1ccc(C(F)(F)F)cc1)c1cccc(C(F)(F)F)c1	none (no result: Shh pathway inh)
C[C@@H]1CN([C@H](C)CO)C(=O)Cc2cc(NC(=O)Nc3ccc(C(F)(F)F)cc3)ccc2O[C@H]1CN(C)Cc1ccc(C(F)(F)F)cc1	NOMO-1 viab 94.1
C[C@H](CO)N1C[C@H](C)[C@H](CN(C)Cc2ccc(-c3ccccc3)cc2)Oc2c(NC(=O)c3ccc(-c4nccs4)cc3)cccc2C1=O	NOMO-1 viab 88
S=C(NCc1ccco1)NCC1CC(c2ccccc2)=NO1 (stereo unspecified)	none (no result: Shh pathway inh)
O=C(CCN1C(=O)C2C3C=CC(C3)C2C1=O)Nc1cccc2ccccc12 (stereo unspecified)	none (no result: Shh pathway inh)
FC(F)(F)c1cc(-c2cn3ccccc3n2)cc(C(F)(F)F)c1	none
COc1ccc(OC)c(S(=O)(=O)ON2C(=O)c3ccccc3C2=O)c1	NOMO-1 viab 119 (no result: Shh pathway inh)
CCOC(=O)N1CCc2c(sc3ncn(Cc4ccc(Cl)cc4)c(=O)c23)C1	Shh pathway inh 95
C[C@H](CO)N1C[C@H](C)[C@H](CN(C)Cc2ccc(Cl)c(Cl)c2)Oc2ccc(NC(=O)Nc3ccc4c(c3)OCO4)cc2C1=O	NOMO-1 viab 88
O=C(Nc1ccccc1[N+](=O)[O-])c1cccc(S(=O)(=O)Nc2ccc(Br)cc2)c1	none (no result: PD-1 reversal, Shh pathway inh)
CCCCCCCCCC/C=C\CCCCCCCc1cccc(O)c1C(=O)O	Shh pathway inh 103, NOMO-1 viab 119
C[C@H](CO)N1C[C@H](C)[C@H](CN(C)C(=O)Nc2ccccc2)Oc2ccc(NC(=O)Nc3ccc(C(F)(F)F)cc3)cc2CC1=O	NOMO-1 viab 92.1 (no result: PD-1 reversal)
C[C@H]1CN([C@@H](C)CO)C(=O)Cc2cc(NC(=O)Cc3ccccc3)ccc2O[C@@H]1CN(C)Cc1ccc(-c2ccccc2)cc1	none
O=C(CSc1nnnn1-c1ccccc1)N1c2ccccc2CCc2ccccc21	Shh pathway inh inconclusive
CCn1c(SCC(=O)c2cccc([N+](=O)[O-])c2)nnc1-c1ccc(Cl)cc1Cl	none (no result: Shh pathway inh)
Cc1noc(C)c1S(=O)(=O)Nc1ccc2c(c1)CC(=O)N([C@H](C)CO)C[C@H](C)[C@H](CN(C)Cc1ccc(C(=O)Nc3ccccc3N)cc1)O2	NOMO-1 viab 142 (no result: Shh pathway inh)
OC(CNC1CCCC1)Cn1c2ccccc2c2ccccc21 (stereo unspecified)	NOMO-1 viab 95.9 (no result: Shh pathway inh)
Clc1cccc(Nc2nnc(-c3ccccc3)c3ccccc23)c1	Shh pathway inh 94
C=C(C)Cn1c(SCc2nc3ccccc3[nH]2)nc2sc3c(c2c1=O)CCC3	none (no result: Shh pathway inh)
C[C@@H]1CCCCO[C@@H](CN(C)Cc2ccc(Cl)c(Cl)c2)[C@@H](C)CN([C@H](C)CO)C(=O)c2cc(NC(=O)C3CCCCC3)ccc2O1	NOMO-1 viab 114 (no result: Shh pathway inh)
CC(C)NC(=O)Nc1ccc2c(c1)C(=O)N([C@H](C)CO)C[C@H](C)[C@H](CN(C)Cc1ccc(C(F)(F)F)cc1)OCCCC[C@@H](C)O2	none (no result: Shh pathway inh)
CC1CC(=O)C2=C(C1)C1OC1C1(O)C2C(=O)c2cccc(O)c2C1O (stereo unspecified)	none (no result: MITF inhib, PD-1 reversal, NOMO-1 viab)
Cc1ccc(C2=NN(C(=O)CCC(=O)O)C(c3ccc(F)cc3)C2)cc1 (stereo unspecified)	none (no result: Shh pathway inh)
CN1C(=O)C(CC(=O)Nc2ccc(Cl)cc2)N(Cc2ccco2)C1=S (stereo unspecified)	NOMO-1 viab 152 (no result: Shh pathway inh)
COC(=O)c1ccccc1NC(=O)CN(c1ccc(I)cc1)S(C)(=O)=O	none (no result: Shh pathway inh)
CN(CCOC(=O)c1ccc(Cl)cc1)c1ncc(C(F)(F)F)cc1Cl	none
CSc1nc(C)cc(OCC(=O)Nc2ccc(Cl)cc2)n1	none (no result: Shh pathway inh)
C[C@H](CO)N1C[C@H](C)[C@@H](CN(C)Cc2ccc(Oc3ccccc3)cc2)Oc2c(NC(=O)c3ccc(-c4nccs4)cc3)cccc2C1=O	NOMO-1 viab 112
